Among the test systems are SK-MEL-2 melanoma; EKVX NSCLC; SN12C renal; UO-31 renal; TK-10 renal; ACHN renal; CAKI-1 renal; A498 renal; CCRF-CEM leukemia; MOLT-4 leukemia; SR leukemia; RPMI-8226 leukemia; OVCAR-8 ovarian; OVCAR-5 ovarian; OVCAR-4 ovarian; SK-OV-3 ovarian; IGROV1 ovarian; OVCAR-3 ovarian; HS 578T breast; NCI/ADR-RES ovarian.
Holding throughout (test): NCI-60 one-dose screen, 48 h (100 = growth as untreated, 0 = no growth, -100 = all killed)
Conditions in all cases: 10 µM unless noted

Molecules are shown by their SMILES. The panel holds about 83,000 compounds, 20% with a hit somewhere; the sample as a whole holds those more often.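 Compound tested at a single concentration for 48 hours in 96-well plates; a percent growth value below 10 was scored as active.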 Unmarked numbers belong to inactive results. Calls of active or inactive are those of the source.

Turning to `C=C(CNCCO)[C@@H]1CC[C@]2(CO)CC[C@]3(C)[C@H](CC[C@@H]4[C@@]5(C)CCC(NCCO)C(C)(C)[C@@H]5CC[C@]43C)[C@@H]12` (stereo not given in full), the growth was 96.1% in the assay on SK-MEL-2 melanoma; 82.4% with EKVX NSCLC; 89.1% in the assay with SN12C renal; 65.2% in the assay on UO-31 renal; 92.7% in the assay with TK-10 renal; 95.9% in the assay on ACHN renal. The growth in the assay on CAKI-1 renal is 72.2%; in the assay with A498 renal, 75.3%; in the assay with CCRF-CEM leukemia, 39.2%; with MOLT-4 leukemia it was 39.9%; in the assay with SR leukemia, -22.9% (active); in the assay on RPMI-8226 leukemia, 36.8%. Besides, the growth is 75.8% in the assay with OVCAR-8 ovarian; 90.6% with OVCAR-5 ovarian; 77.1% with OVCAR-4 ovarian; 94.6% in the assay on SK-OV-3 ovarian; 80.4% in the assay on IGROV1 ovarian; 80% in the assay with OVCAR-3 ovarian. Further, the growth in the assay on HS 578T breast was 78.2%; with NCI/ADR-RES ovarian, 95%.
In the case of `CC(C)n1cc(C2=C(c3cccc4ccccc34)C(=O)NC2=O)c2cc(Br)ccc21`, the growth in the assay on SK-MEL-2 melanoma is 73.8%; in the assay with EKVX NSCLC, 85%; in the assay with SN12C renal it was 75.4%; with UO-31 renal, 58%; in the assay with TK-10 renal, 109%; in the assay on ACHN renal, 53.8%. For the same compound, the growth with CAKI-1 renal was 27.9%; in the assay with A498 renal, -8.37% (active); in the assay with CCRF-CEM leukemia, 52.8%; in the assay on MOLT-4 leukemia, 49%; in the assay with SR leukemia, 25.8%; with RPMI-8226 leukemia it was 92.1%. Further, the growth in the assay on OVCAR-8 ovarian is 72.7%; with OVCAR-5 ovarian it was 89.8%; with OVCAR-4 ovarian, 64.9%; with SK-OV-3 ovarian, 64%; in the assay with IGROV1 ovarian, 69.9%; in the assay on OVCAR-3 ovarian it was 20.7%. For the same compound, the figures for the growth in the assay on HS 578T breast and in the assay with NCI/ADR-RES ovarian were 45.8% and 21.1%, respectively.
On to `Cc1[nH]c(C(=O)Nc2ccc(C(N)=O)cc2OC(C)C)c(Cl)c1Cl`, for which the growth in the assay with SK-MEL-2 melanoma was 100%; in the assay with EKVX NSCLC it was 86.3%; in the assay with SN12C renal it was 99.9%; in the assay with UO-31 renal it was 74.4%; in the assay with TK-10 renal it was 117%; with ACHN renal it was 97.2%. Moreover, the growth was 105% in the assay on CAKI-1 renal; 84.3% in the assay on A498 renal; 92.5% in the assay with CCRF-CEM leukemia; 89.2% in the assay on MOLT-4 leukemia; 79.2% in the assay with SR leukemia; 90.4% in the assay with RPMI-8226 leukemia. Also, the growth is 101% in the assay on OVCAR-8 ovarian; 98.3% with OVCAR-5 ovarian; 98.2% in the assay on OVCAR-4 ovarian; 96.4% in the assay on SK-OV-3 ovarian; 95.1% with IGROV1 ovarian; 105% in the assay with OVCAR-3 ovarian. The figures for the growth in the assay with HS 578T breast and with NCI/ADR-RES ovarian were 88.7% and 112%, respectively.
Turning to `O=C1NCCS(=O)(=O)/C1=C\C=C\c1cccc(C(F)(F)F)c1`, the growth in the assay with SK-MEL-2 melanoma is 54.8%; in the assay on EKVX NSCLC it was 82.3%; in the assay on SN12C renal, 24.3%; in the assay on UO-31 renal, 26.8%; with TK-10 renal, 33.6%; with ACHN renal it was 12.7%. Also, the growth in the assay on CAKI-1 renal is 55.4%; in the assay with A498 renal, 56.9%; with CCRF-CEM leukemia it was 0.774% (active); in the assay on MOLT-4 leukemia, 8.72% (active); in the assay on SR leukemia, 6.61% (active); with RPMI-8226 leukemia, -7.36% (active). The growth is 20.4% with OVCAR-8 ovarian; 48.4% in the assay on OVCAR-5 ovarian; 53.4% with OVCAR-4 ovarian; 85.8% in the assay with SK-OV-3 ovarian; 35.5% in the assay with IGROV1 ovarian; 22.2% in the assay with OVCAR-3 ovarian. Besides, the growth with HS 578T breast is 51.1%; in the assay on NCI/ADR-RES ovarian, -37.5% (active).
`O=C1c2ccccc2-c2c1c1ccncc1c(=O)n2CCCn1ccnc1`: the growth is 103% in the assay with SK-MEL-2 melanoma; 96.8% in the assay with EKVX NSCLC; 49.1% in the assay on SN12C renal; 19.1% with UO-31 renal; 82.6% in the assay with TK-10 renal; 0.133% (active) with ACHN renal. In addition, the growth in the assay on CAKI-1 renal is 49.9%; with A498 renal it was 80.9%; in the assay on CCRF-CEM leukemia, 18.5%; in the assay with MOLT-4 leukemia, -12.7% (active); in the assay with SR leukemia, -16.2% (active); with RPMI-8226 leukemia, 34.1%. Further, the growth in the assay with OVCAR-8 ovarian was 32.9%; in the assay on OVCAR-5 ovarian, 88.5%; in the assay on OVCAR-4 ovarian, 72.7%; in the assay on SK-OV-3 ovarian it was 73.6%; in the assay with IGROV1 ovarian, 44.9%; in the assay with OVCAR-3 ovarian, 67.1%. Besides, the values for the growth in the assay on HS 578T breast and with NCI/ADR-RES ovarian were 60.8% and 53.6%, respectively.
As for `CC(C)(C)n1cc(-c2ccnc(NCCNS(=O)(=O)c3ccc(Br)cc3)c2)c(-c2cccc(O)c2)n1`, the growth with SK-MEL-2 melanoma was 30.3%; in the assay with EKVX NSCLC it was 43.4%; in the assay with SN12C renal, 35.7%; with UO-31 renal, 22.7%; in the assay on TK-10 renal, 55.6%; in the assay with ACHN renal, 25%. The growth in the assay with CAKI-1 renal was 29.1%; in the assay on A498 renal, 11.5%; in the assay on CCRF-CEM leukemia it was 27.7%; with MOLT-4 leukemia, 12.9%; with SR leukemia it was -10.5% (active); with RPMI-8226 leukemia, 3.61% (active). The growth with OVCAR-8 ovarian is 35.7%; in the assay on OVCAR-5 ovarian it was 47.5%; with OVCAR-4 ovarian it was 42.8%; in the assay on SK-OV-3 ovarian, 53.2%; in the assay with IGROV1 ovarian it was 40.4%; with OVCAR-3 ovarian, 38.6%. The figures for the growth in the assay with HS 578T breast and in the assay with NCI/ADR-RES ovarian were 16.8% and 33%, respectively.
Turning to `O=CN1N=C(c2cccc(Nc3ccncc3)c2)CC1c1ccc2c(c1)OCO2` (stereo not given), the growth in the assay on SK-MEL-2 melanoma is 85.5%; in the assay on EKVX NSCLC it was 67.6%; in the assay with SN12C renal, 99.3%; with UO-31 renal, 86.9%; with TK-10 renal it was 109%; in the assay with ACHN renal, 97.2%. The growth in the assay with CAKI-1 renal was 80.7%; in the assay on A498 renal, 96.5%; in the assay with CCRF-CEM leukemia, 86.1%; in the assay on MOLT-4 leukemia it was 92.3%; with SR leukemia it was 82.1%; in the assay on RPMI-8226 leukemia it was 80%. The growth in the assay on OVCAR-8 ovarian was 91.3%; with OVCAR-5 ovarian, 98.5%; in the assay with OVCAR-4 ovarian, 82.7%; in the assay on SK-OV-3 ovarian, 78.6%; with IGROV1 ovarian, 102%; in the assay on OVCAR-3 ovarian, 99.6%. Further, the figures for the growth in the assay with HS 578T breast and with NCI/ADR-RES ovarian were 94.2% and 101%, respectively.

These data come from PubChem BioAssay (NCI).
